Counter-ions that a name gives are not always drawn.
What was measured:
Conditions in all cases: 72 h
[1] = system: HCC1937; assay: relative cell viability, compound + RSL3, vs DMSO (fraction of DMSO control); higher = less growth inhibition
[2] = system: MDA-MB-231; assay: as above
[3] = system: HCC1937; assay: relative cell viability, compound alone, vs DMSO (fraction of DMSO control); higher = less growth inhibition
[4] = system: MDA-MB-231; assay: as above
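For relative cell viability, compound + RSL3, vs DMSO in this document: breast cancer cell viability read out with the CCK-8 kit after co-treatment of each compound with the ferroptosis inducer RSL3.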
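For relative cell viability, compound alone, vs DMSO in this document: viability read out with the CCK-8 kit in 96-well plates, screening a set of 303 compounds acting on lipid metabolism targets.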

SMILES | relative cell viability [1] | relative cell viability [2] | relative cell viability [3] | relative cell viability [4]
CC(C)[C@H]1CC[C@H](C(=O)N[C@H](Cc2ccccc2)C(=O)O)CC1 [Nateglinide] + COC(=O)c1ccc([C@H]2c3[nH]c4ccccc4c3C[C@H](C(=O)OC)N2C(=O)CCl)cc1 [RSL3] | 0.594 | 0.487 | – | –
O=C(Nc1ccc(C(O)(C(F)(F)F)C(F)(F)F)cc1)c1ccccc1Cl + COC(=O)c1ccc([C@H]2c3[nH]c4ccccc4c3C[C@H](C(=O)OC)N2C(=O)CCl)cc1 [RSL3] | 0.489 | 0.616 | – | –
O=C1c2cc(CO)cc(O)c2C(=O)c2c(O[C@@H]3O[C@H](CO)[C@@H](O)[C@H](O)[C@H]3O)cccc21 [Aloe-emodin-8-O-beta-D-glucopyranoside] | – | – | 0.544 | 0.783
O=C(Nc1ccccc1)N1CCN(c2nc(-c3ccccc3)ns2)CC1 + COC(=O)c1ccc([C@H]2c3[nH]c4ccccc4c3C[C@H](C(=O)OC)N2C(=O)CCl)cc1 [RSL3] | 0.281 | 0.406 | – | –
CC(C)[C@H](N=C(NS(=O)(=O)c1ccc(Cl)cc1)N1C[C@H](c2ccccc2)C(c2ccc(Cl)cc2)=N1)C(N)=O | – | – | 0.87 | 0.893
CCCCCCCCCCOc1ccc(C(=O)Nc2cc(C(=O)NCCCC)ccc2SC)cc1 + COC(=O)c1ccc([C@H]2c3[nH]c4ccccc4c3C[C@H](C(=O)OC)N2C(=O)CCl)cc1 [RSL3] | 0.408 | 0.421 | – | –
COC(=O)c1sccc1S(=O)(=O)Nc1ccc(Nc2ccccc2)cc1OC + COC(=O)c1ccc([C@H]2c3[nH]c4ccccc4c3C[C@H](C(=O)OC)N2C(=O)CCl)cc1 [RSL3] | 0.347 | 0.542 | – | –
Cc1nc2c([nH]1)c(=O)n(C)c(=O)n2Cc1ccco1 [Furafylline] + COC(=O)c1ccc([C@H]2c3[nH]c4ccccc4c3C[C@H](C(=O)OC)N2C(=O)CCl)cc1 [RSL3] | 0.399 | 0.596 | – | –
CCc1ccc(N(CC(C)C)S(=O)(=O)c2ccc(OCC3CCOCC3)c(CO)c2)cc1 | – | – | 0.954 | 0.939
O=S(=O)(O)c1ccc2cc(N=Nc3cc(S(=O)(=O)O)c4cccnc4c3O)ccc2c1 | – | – | 0.987 | 0.851
O=C(O)c1cccnc1Nc1cccc(C(F)(F)F)c1 [Niflumic acid] | – | – | 1.09 | 0.89
Cc1cc(C)c(S(=O)(=O)Nc2cccc(C(F)(F)F)c2)c(C)c1 + COC(=O)c1ccc([C@H]2c3[nH]c4ccccc4c3C[C@H](C(=O)OC)N2C(=O)CCl)cc1 [RSL3] | 0.504 | 0.775 | – | –
O=C(OC(C(F)(F)F)C(F)(F)F)N1CCN(Cc2ccc(C(F)(F)F)cc2N2CCCC2)CC1 | – | – | 0.999 | 1.01
CCOC(=O)c1c(NC(=O)CN2CCN(C(=O)c3ccco3)CC2)sc2c1CCC2 | – | – | 0.857 | 0.967
CC(C)OC(=O)C(C)(C)Oc1ccc(C(=O)c2ccc(Cl)cc2)cc1 [Fenofibrate] | – | – | 1.16 | 0.955
c1ccc([C@H]2CN3CCSC3=N2)cc1 [Levamisole hydrochloride] | – | – | 0.815 | 0.887
O=c1oc2ccccc2cc1O [3-Hydroxycoumarin] + COC(=O)c1ccc([C@H]2c3[nH]c4ccccc4c3C[C@H](C(=O)OC)N2C(=O)CCl)cc1 [RSL3] | 0.587 | 0.682 | – | –
CCCc1c(OCCCOc2ccc(OCC(=O)O)cc2)ccc(C(C)=O)c1O | – | – | 0.943 | 1.07
O=C(Nc1ccc(C(O)(C(F)(F)F)C(F)(F)F)cc1)c1ccc(C(F)(F)F)cc1 | – | – | 0.54 | 0.631
CCCCC[C@H](O)CC(=O)CCc1ccc(O)c(OC)c1 [6-Gingerol] | – | – | 0.646 | 0.862
O=c1c(O[C@@H]2O[C@H](CO)[C@@H](O)[C@H](O)[C@H]2O)c(-c2ccc(O)cc2)oc2cc(O)cc(O)c12 [Astragalin] | – | – | 0.937 | 0.984
COc1ccc(Nc2ccn(-c3ccccc3)n2)cc1 + COC(=O)c1ccc([C@H]2c3[nH]c4ccccc4c3C[C@H](C(=O)OC)N2C(=O)CCl)cc1 [RSL3] | 0.425 | 0.839 | – | –
O=C(O)c1cc2c(Cl)c(N3CCN(S(=O)(=O)c4c(Cl)cccc4Cl)CC3)ccc2o1 [Vonafexor] + COC(=O)c1ccc([C@H]2c3[nH]c4ccccc4c3C[C@H](C(=O)OC)N2C(=O)CCl)cc1 [RSL3] | 0.514 | 0.745 | – | –
CCCCCCCCCCCC1=C(O)C(=O)C=C(O)C1=O [Embelin] | – | – | 1.08 | 0.983
O=C1/C(=C/c2cccs2)CC/C1=C\c1cccs1 + COC(=O)c1ccc([C@H]2c3[nH]c4ccccc4c3C[C@H](C(=O)OC)N2C(=O)CCl)cc1 [RSL3] | 0.357 | 0.49 | – | –
